Test results published in PubChem BioAssay AID1671202 (University of Kansas High Throughput Screening Laboratory, 2021).
Values joined by “and” are separate entries in the source; they are usually repeats but may differ in a detail not shown here. Equal values may be shown once. About 6,900 (3.6%) of roughly 190,000 compounds were called active. The sample holds actives, similar compounds and a random draw of the others, so the mix is not that of the screen. Unmarked numbers belong to inactive results. Rule as the data show it: active = inhibition above about 50%; inactive = the rest.

Molecular target: Huntingtin (Homo sapiens) (UniProt P42858)
Assay: mutant huntingtin-calmodulin interaction inhibitors – biochemical, AlphaScreen, primary screen (AID 1671202);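 as to inhibition: 0% = both proteins with DMSO and 100% = one protein alone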
Conditions: AlphaScreen His-mHTT/GST-CaM binding, luminescence; at 15 µM, hits give high values

Chain of Huntingtin (Homo sapiens) (P42858 whole entry, looked up, stated change not applied): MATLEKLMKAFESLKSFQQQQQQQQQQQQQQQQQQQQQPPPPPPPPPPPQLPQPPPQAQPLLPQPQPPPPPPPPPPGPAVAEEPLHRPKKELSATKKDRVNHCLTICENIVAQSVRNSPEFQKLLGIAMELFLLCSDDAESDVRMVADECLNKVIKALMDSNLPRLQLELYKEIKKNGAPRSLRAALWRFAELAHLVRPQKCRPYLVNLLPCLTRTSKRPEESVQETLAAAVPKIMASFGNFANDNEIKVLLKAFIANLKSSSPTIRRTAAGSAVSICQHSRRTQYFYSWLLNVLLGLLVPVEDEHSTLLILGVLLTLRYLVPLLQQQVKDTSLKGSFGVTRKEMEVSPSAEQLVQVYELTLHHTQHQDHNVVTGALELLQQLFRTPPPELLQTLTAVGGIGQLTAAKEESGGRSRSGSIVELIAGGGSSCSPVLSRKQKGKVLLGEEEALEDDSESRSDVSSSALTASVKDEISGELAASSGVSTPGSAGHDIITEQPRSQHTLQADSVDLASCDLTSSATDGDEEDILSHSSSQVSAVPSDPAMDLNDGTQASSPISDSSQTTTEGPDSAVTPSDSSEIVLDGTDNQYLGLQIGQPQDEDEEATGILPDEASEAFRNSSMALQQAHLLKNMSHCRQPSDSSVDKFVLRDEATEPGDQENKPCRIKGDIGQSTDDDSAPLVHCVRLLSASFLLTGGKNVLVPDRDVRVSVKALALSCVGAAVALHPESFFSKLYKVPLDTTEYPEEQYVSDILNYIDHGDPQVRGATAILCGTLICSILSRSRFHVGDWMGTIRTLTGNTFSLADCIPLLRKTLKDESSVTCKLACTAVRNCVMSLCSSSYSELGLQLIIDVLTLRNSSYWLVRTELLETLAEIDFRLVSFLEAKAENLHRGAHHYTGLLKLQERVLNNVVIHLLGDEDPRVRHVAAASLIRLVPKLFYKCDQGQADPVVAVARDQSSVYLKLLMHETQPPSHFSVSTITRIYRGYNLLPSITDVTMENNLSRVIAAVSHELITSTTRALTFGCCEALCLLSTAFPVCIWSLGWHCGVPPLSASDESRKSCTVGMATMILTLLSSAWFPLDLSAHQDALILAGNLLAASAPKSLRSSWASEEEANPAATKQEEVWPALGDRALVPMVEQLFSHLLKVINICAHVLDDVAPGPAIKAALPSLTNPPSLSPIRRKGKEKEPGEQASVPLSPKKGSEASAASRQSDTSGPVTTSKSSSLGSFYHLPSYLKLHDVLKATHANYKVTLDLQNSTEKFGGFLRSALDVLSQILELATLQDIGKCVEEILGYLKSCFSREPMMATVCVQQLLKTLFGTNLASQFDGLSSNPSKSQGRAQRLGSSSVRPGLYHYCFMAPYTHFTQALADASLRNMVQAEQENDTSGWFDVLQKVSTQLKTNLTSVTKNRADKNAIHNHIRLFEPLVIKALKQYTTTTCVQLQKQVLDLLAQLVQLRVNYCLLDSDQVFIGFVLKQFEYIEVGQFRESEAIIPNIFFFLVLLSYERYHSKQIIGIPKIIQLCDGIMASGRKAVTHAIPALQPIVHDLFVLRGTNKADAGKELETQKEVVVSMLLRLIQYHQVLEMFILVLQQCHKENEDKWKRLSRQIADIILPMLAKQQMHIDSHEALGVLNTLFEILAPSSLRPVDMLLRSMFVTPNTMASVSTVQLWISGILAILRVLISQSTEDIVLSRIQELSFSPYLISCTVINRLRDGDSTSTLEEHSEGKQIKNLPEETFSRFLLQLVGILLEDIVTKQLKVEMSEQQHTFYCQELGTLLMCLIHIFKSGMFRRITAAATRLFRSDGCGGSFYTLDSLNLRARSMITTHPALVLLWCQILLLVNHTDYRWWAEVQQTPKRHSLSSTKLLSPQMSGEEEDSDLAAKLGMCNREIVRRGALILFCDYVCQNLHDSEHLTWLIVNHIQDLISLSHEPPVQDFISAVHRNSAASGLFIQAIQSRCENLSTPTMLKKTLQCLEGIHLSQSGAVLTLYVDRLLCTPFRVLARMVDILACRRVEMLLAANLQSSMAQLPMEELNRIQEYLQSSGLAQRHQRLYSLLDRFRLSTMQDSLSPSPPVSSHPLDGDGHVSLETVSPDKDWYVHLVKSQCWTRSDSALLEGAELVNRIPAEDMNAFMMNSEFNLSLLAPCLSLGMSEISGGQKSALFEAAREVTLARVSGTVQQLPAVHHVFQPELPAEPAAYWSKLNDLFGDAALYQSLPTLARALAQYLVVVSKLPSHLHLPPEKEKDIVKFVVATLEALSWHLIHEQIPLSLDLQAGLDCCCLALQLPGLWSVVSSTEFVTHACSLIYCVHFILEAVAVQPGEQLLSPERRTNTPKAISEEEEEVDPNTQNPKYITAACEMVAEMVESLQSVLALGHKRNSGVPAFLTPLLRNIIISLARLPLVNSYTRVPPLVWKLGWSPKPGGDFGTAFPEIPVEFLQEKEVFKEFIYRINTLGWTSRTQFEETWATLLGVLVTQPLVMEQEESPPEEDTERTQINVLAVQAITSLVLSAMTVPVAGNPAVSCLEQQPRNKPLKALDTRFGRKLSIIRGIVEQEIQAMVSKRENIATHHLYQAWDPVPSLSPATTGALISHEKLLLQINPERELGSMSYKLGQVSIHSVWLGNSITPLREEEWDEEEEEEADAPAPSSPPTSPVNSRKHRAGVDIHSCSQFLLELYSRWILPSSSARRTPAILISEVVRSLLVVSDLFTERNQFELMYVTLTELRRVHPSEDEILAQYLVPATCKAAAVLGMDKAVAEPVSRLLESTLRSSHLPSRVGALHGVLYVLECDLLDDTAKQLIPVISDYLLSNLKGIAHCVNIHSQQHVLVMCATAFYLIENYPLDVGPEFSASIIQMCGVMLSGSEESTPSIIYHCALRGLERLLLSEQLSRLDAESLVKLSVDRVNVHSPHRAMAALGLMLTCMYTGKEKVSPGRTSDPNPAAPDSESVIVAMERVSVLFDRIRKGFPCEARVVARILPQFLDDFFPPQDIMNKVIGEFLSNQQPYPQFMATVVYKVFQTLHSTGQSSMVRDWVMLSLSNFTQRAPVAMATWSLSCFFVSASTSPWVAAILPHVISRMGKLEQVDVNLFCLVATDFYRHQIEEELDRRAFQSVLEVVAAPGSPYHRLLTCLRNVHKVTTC

| Compound | inhibition |
| --- | --- |
| CC(Oc1ccc(Cl)cc1)C(=O)N1CCn2c(nnc2C(C)C)C1 (centres undefined) | 2.1% |
| O=C(N/N=C/C=C\c1ccco1)c1ccco1 | inactive |
| Cc1cccc(NC(c2cccc(F)c2)c2ccc3ccc(C)nc3c2O)n1 (centres undefined) | 76% (active) |
| O=C(Nc1ccccc1)N1CCN(Cc2ccccc2)CC1 | -7.6% |
| Cc1ccc(Cl)cc1NC(=O)N1CC=C(c2cn(C)c3ncccc23)CC1 | 19.5% |
| CCCn1c(C2CCN(C(=O)CCC3CCCC3)C2)nc2cccnc21 (centres undefined) | 19.8% |
| COc1ccc(C)cc1NC(=O)N1CCc2c(c(COCc3ccccc3F)nn2C)C1 | 33.8% |
| Cc1ccc(NC(=O)c2cnn3c2NC(c2ccco2)CC3C(F)(F)F)cc1C (centres undefined) | -4% |
| O=C(NC1CC2CC1N(C(=O)NCCc1ccccc1)C2)c1cccnc1 (centres undefined) | 0.1% |
| COc1ccc([N+](=O)[O-])cc1C1=N/C(=C/c2cccc(F)c2)C(=O)O1 | -5% |
| COCCN=C1Nc2ccccc2CNC12CCN(C(=O)c1cccc(C(F)(F)F)c1)C2 (centres undefined) | 18.7% |
| CN1CCCc2cc(C(CNC(=O)c3ccccc3Cl)N3CCOCC3)ccc21 (centres undefined) | 19.8% |
| COC(C(=O)Nc1ccc(C(C)=O)cc1)c1ccccc1 (centres undefined) | -1.7% |
| CN(C)c1ncccc1NC(=O)c1cccc(C#N)c1 | 0% |
| Cc1ccc2c(c1)C(=O)NC1(CCN(C(=O)C3CCC3)CC1)N2 | 3.5% |
| COc1ccc(OC)c2[nH]c(=O)c(CCNC(=O)c3ccc(C)c(C)c3)cc12 | 28% |
| O=c1[nH]c(C=C2C=Nc3ccc(Br)cc32)c(O)n1Cc1ccc(Br)cc1 | 93% (active) |
| NC(N)=Nc1nc(-c2ccccc2)c2cc(Cl)ccc2n1 | 100% (active) |
| COc1ccc([N+](=O)[O-])cc1NC(=O)CC(C)C | -0.3% |
| C=CCn1c(=O)c2cnc(-c3ccc(Cl)cc3)nc2n(C)c1=O | -3.7% |
| O=C(CN1N=C(c2ccccc2)CCC1=O)NCCc1ccc(Cl)cc1 | 29% |
| COc1ccc(C2=NN3C(C2)c2cc(OC)ccc2OC3(C)C)cc1 (centres undefined) | 64% (active) |
| CCOc1ccccc1Oc1c(C)oc2c(CN(CC)CC)c(O)ccc2c1=O | 3.7% |
| O=c1oc2ccccc2cc1-c1csc(N=Cc2ccccc2O)n1 | 26% |

| Compound | inhibition |
| --- | --- |
| CC(C)CC(=O)N1CCc2ccccc2C1 | -9.1% |
| COc1cccc(CNC(=O)N2CCCC3(C2)Nc2cccnc2NC3=NC2CCCC2)c1 (centres undefined) | 1.31% |
| COc1ccccc1NC(=O)N1CCC2(CC1)NC(=O)c1cc(F)ccc1N2C | -0.74% |
| Cc1ccc(OCCOCCN2CCOCC2)c([N+](=O)[O-])c1 | 2% |
| N#CC1=C(N)Oc2n[nH]c(-c3ccccc3)c2C1c1ccc(F)c(Br)c1 (centres undefined) | 20% |
| CCCCN(CC)S(=O)(=O)c1ccc(Cl)cc1 | -36.2% |
| COc1ccc2oc(-c3ccc(NC(=O)c4cccc(Br)c4)cc3)nc2c1 | 34% |
| COc1ccc(C2CC(C(F)(F)F)n3ncc(C(=O)NC45CC6CC(CC(C6)C4)C5)c3N2)cc1 (centres undefined) | 6% |
| O=C(Cc1ccc(F)cc1)N1CCc2[nH]cnc2C1c1ccccn1 (centres undefined) | 81.1% (active) |
| Cc1ccc(OCC(O)CN2CCCC2)cc1C (centres undefined) | 1.8% |
| COc1ccccc1C(=O)Nc1nc2n(n1)C(c1ccccc1)C=C(c1ccc(Cl)cc1)N2 (centres undefined) | 51% (active) |
| COc1ccc(-c2ccc3nc(N4CCC(C(N)=O)CC4)sc3n2)cc1 | 27% |
| COc1ccc(C2CC(=O)Oc3ccc(C(C)(C)C)cc32)cc1 (centres undefined) | -22.8% |
| C=CCNC(=O)c1cc(=O)[nH]c2c(Cl)cccc12 | 2.2% |
| N#C/C(=C\c1cn[nH]c1-c1cccs1)c1nc2ccccc2[nH]1 | 37% |
| C=Cc1ccc(CN2C(=O)N(c3ccc(F)cc3)c3ncccc3S2(=O)=O)cc1 | -1.5% |
| CCOc1ccc2c(=O)c(Oc3ccccc3)coc2c1 | -2.3% |
| O=C(CN1C(=O)C(c2ccccc2)=NC12CCCCC2)Nc1ccc(Cl)cc1 | 50.9% (active) |
| COc1ccc(C2SCCN2C(=O)c2cc3ccccc3oc2=O)cc1 (centres undefined) | 0% |
| COc1ccc(OC)c(Nc2nc(CC(=O)Nc3nc4ccccc4s3)cs2)c1 | 54.7% (active) |
| CC(C)c1c(C2CCN(C(=O)c3cccc(F)c3)CC2)noc1N | -1.9% |
| COc1cccc(C2C3=C(Nc4c2c(=O)n(C)c(=O)n4C)c2ccccc2C3=O)c1OC (centres undefined) | 27% |
| Cc1ccccc1NC(=O)N1CCC(c2cc(N)on2)CC1 | -11.4% |
| Cc1cc(SCC(=O)NCc2ccc3c(c2)OCO3)nc2ccccc12 | -10.7% |

| Compound | inhibition |
| --- | --- |
| COc1cccc(C2CC(c3ccc(C)cc3C)=NC3(CCN(C(C)=O)CC3)N2)c1O (centres undefined) | 7.51% |
| O=C1c2ccccc2C(=O)c2c(NC(=O)c3c(F)cccc3F)cccc21 | 1% |
| Cc1ccc(NC(=O)CSc2cccc3cccnc23)c(C)c1 | 86% (active) |
| COCCCN1COc2ccc3c(=O)c(Oc4ccc(OC)cc4)coc3c2C1 | -5.5% and 3.6% |
| O=C1C(Nc2ccc(Br)cc2)=CC(=NS(=O)(=O)c2cccs2)c2ccccc21 | 80% (active) |
| CCc1onc(C)c1C1CCCN1Cc1cc(Br)ccc1F (centres undefined) | -71.3% |
| Cc1cc(C)n(CC(=O)N2CCCC3(C2)Nc2cccnc2NC3=NC2CCCC2)n1 (centres undefined) | -1.34% |
| CC(=O)c1cc2c3c(c1)C1C=CCC1C(c1cccc([N+](=O)[O-])c1)N3CC1CC=CC21 (centres undefined) | 97% (active) |
| CCS(=O)(=O)N1CCCC(OCc2nc(CCOC)no2)C1 (centres undefined) | -8.91% |
| CCOc1ccc(-c2ccc(N3CCN(C(=O)Cn4cnc5ccccc54)CC3)nn2)cc1 | 14.5% |
| COc1cc(/C=C2/C(=O)N(c3ccc(C(=O)O)cc3)N=C2C)ccc1O | 13% |
| N#C/C(=C\c1ccc(O)cc1)c1nc(-c2ccc(Cl)cc2)cs1 | 58.9% (active) |
| CCCc1cc(C2CCCN2Cc2cc(OC)c(OC)cc2OC)no1 (centres undefined) | 37.6% |
| COc1ccccc1CNC(=O)C1CCN(c2cncnc2N2CCN(C)CC2)CC1 | 5.19% |
| Cc1ccc(C(=O)N2CCC(CC(=O)NCCN3CCCCCC3)CC2)cc1 | 13.3% |
| O=C(Cc1ccc(F)cc1Cl)N1CCCC1c1cccc(F)c1 (centres undefined) | -1.36% |
| Cc1ccc(C(=O)Nc2cnc(N3CCCCC3)nc2)c(C)c1 | 9.7% |
| Cc1noc(-c2nn(C)c3c2CN(C(=O)Nc2cccc(C(F)(F)F)c2)CC3)n1 | 28.3% |
| CCN1/C(=C2\N=C(c3ccccc3)OC2=O)C=Cc2ccccc21 | 39% |
| Cc1ccc(Cc2c(C)nc(C)nc2N2CCN(C(=O)c3ccccc3)CC2)cc1 | 11.3% |
| O=C(O)COc1ccccc1C(c1c[nH]c2ccccc12)c1c[nH]c2ccccc12 | 88.9% (active) |
| CCOc1ccccc1C1CC(c2ccc(Cl)cc2)Nc2nc(N)nn21 (centres undefined) | 54.2% (active) |
| COc1cc(OC)c2c(C)cc(=O)oc2c1C(CCN1CCCCC1)c1ccc(N(C)C)cc1 (centres undefined) | 78.3% (active) |
| COc1cc(NC(=O)c2noc3c2CCCC3)cc(OC)c1OC | 1.68% |

| Compound | inhibition |
| --- | --- |
| CCOc1ccccc1NC(=O)c1nn(-c2ccccc2OC)c(=O)c2ccccc12 | -4% |
| CC(C)OCCCNC(=O)CN1C(=O)/C(=C/c2cccc(Cl)c2)Sc2ccccc21 | 9% |
| CCN(CC)S(=O)(=O)N1CCC(C(=O)NCc2cccnc2)CC1 | -11% |
| CCN(CC)S(=O)(=O)c1ccc2oc(C(=O)NCC3CCCO3)c(C)c2c1 (centres undefined) | 6% |
| O=C1C(Nc2cccc(Cl)c2)=C(N2CCOCC2)C(=O)c2ccccc21 | 59% (active) |
| Cc1cc(C)c(C(=O)Nc2nc3ccc(S(C)(=O)=O)cc3s2)c(C)c1 | -1.4% |
| O=C(c1cccc(OCC2CCCN(C(=O)c3ccccc3F)C2)c1)N1CCCCC1 (centres undefined) | -4.06% |
| COc1cccc(C(=O)N2CCc3c(c(C(=O)NCc4cccc(C)c4)nn3C)C2)c1 | 66.6% (active) |
| CCC(Sc1nc2n[nH]c(C)c2c(=N)n1-c1ccc(OC)cc1)C(=O)Nc1ccccc1OC (centres undefined) | 30% |
| Cc1cc(C)c(NC(=O)CNC(C)(C)C)c(C)c1 | -2.1% |
| CCCNC(=O)c1cn(-c2ccc(C)cc2)nn1 | -7.1% |
| CC(C)n1c(C2CCN(S(=O)(=O)Cc3ccc(F)cc3Cl)C2)nc2ccncc21 (centres undefined) | 9.49% |
| COc1ccccc1C(=O)N1CCC(c2nc(C(=O)N3CCOCC3)c(C)o2)CC1 | -6.99% |
| Cc1ccc(COCc2nn(C)c3c2CN(C(=O)Nc2cccc(C)c2)CC3)cc1 | 30.3% |
| CCN1CCN(C(=O)c2c(C(C)C)nn(-c3cccc(Cl)c3)c2C(C)C)CC1 | 32.9% |
| O=C(c1cnccn1)N1CCCC2(C1)Nc1ccccc1NC2=NCc1ccccc1 (centres undefined) | 25.6% |
| COc1ccc(C(=O)N2CCN(c3ccc(Cl)cc3[N+](=O)[O-])CC2)cc1Br | 14.9% |
| O=C(c1ccc(F)c(F)c1)N1CCN(c2nnc3ccccn23)CC1 | -6.3% |
| COCCNC(=O)Nc1nc(-c2ccccn2)cs1 | 95.6% (active) |
| c1cc(N2CCCCCC2)ncc1-c1noc(CN2CCCC2)n1 | 15.8% |
| CC(C)SCC(=O)Nc1nc(CC(=O)O)cs1 | 1.9% |
| CCNc1cc(NCCNC(=O)c2cccc(F)c2)nc(C)n1 | -7.5% |
